Source: PubChem BioAssay (several laboratories)
Rows were chosen to be rich in hits. Some 4% of all compounds tested hit in one or more screens of this group.
CCHF vOTU inh-1 – blocks the CCHF virus ovarian tumor domain protease; CCHFV vOTU protease, Pep-AMC fluorescence; inhibition, % at 11.5 µM; 370,000 tested, 0.55% active; further: 0% = vehicle wells with enzyme and 100% = no enzyme wells
Mtb bLac sens – beta-lactam sensitization of Mtb H37Rv; 330,000 tested, 0.27% active; M. tuberculosis H37Rv growth with meropenem, percent inhibition; inhibition, % at 25 µM; call rule not given here;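 further: growth measured after seven days incubation then overnight dye step; 0% = bacteria only wells and 100% = bacteria with antibiotic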
GDH-TPI counter – counter-screen for M. tuberculosis FBA inhibitors: GDH-TPI coupled enzymes; GDH-TPI coupled enzyme counterscreen, NADH absorbance; inhibition, % at 4.8 µM; 360,000 tested, 1.2% active;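 further: 0% = DMSO wells and 100% = wells lacking the enzyme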
MazEF act – activators of E. coli MazEF toxin-antitoxin RNase; P0AE70; FAM/BHQ RNA-DNA oligo cleavage fluorescence, 5 h; activation, % at 20 µM; 350,000 tested, 0.32% active; AID 504720; in the data active means activation above about 50%
Target sequence (P0AE70 whole entry, looked up): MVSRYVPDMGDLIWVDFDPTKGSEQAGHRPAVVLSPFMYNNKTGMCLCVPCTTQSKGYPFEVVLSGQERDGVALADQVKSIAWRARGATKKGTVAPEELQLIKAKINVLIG
FBA Mtb inh – Mtb fructose-bisphosphate aldolase inhibition | purified M. tuberculosis FBA, fluorescence read-out | P9WQA3 | inhibition, % at 1 µM | 360,000 tested, 2.3% active; in the data active means inhibition above about 27%;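 further: 0% = vehicle and 100% = reference inhibitor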
Target sequence (P9WQA3 whole entry, looked up): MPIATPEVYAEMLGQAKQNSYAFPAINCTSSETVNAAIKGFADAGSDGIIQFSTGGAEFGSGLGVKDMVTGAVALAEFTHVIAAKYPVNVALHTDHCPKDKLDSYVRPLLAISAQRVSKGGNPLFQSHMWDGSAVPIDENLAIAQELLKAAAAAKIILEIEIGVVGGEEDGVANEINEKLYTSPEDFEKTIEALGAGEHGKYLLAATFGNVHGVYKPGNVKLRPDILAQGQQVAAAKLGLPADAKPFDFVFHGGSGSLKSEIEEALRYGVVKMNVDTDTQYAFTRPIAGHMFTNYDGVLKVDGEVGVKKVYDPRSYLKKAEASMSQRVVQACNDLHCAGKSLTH
CCHF vOTU inh-2 – confirmation of CCHF virus vOTU protease inhibitors; shares compounds with CCHF vOTU inh-1; Recombinant CCHFV vOTU, Pep-AMC fluorescence; inhibition, % at 11.5 µM; 1,900 tested, 17% active; AID 686976
Active calls of the source: *; ? = inconclusive; · = no result given. Unless noted, no stated cut-off is given here; in the data, active means inhibition above about 30%; inactive means the rest.

SMILES	CCHF vOTU inh-1	Mtb bLac sens	GDH-TPI counter	MazEF act	FBA Mtb inh	CCHF vOTU inh-2
COc1cc(-n2c(C)nc3cc(C(=O)N4CCN(C(C)=O)CC4)ccc32)cc(OC)c1OC	-2.4	·	·	·	·	·
O=C(CN1CCC(NC(=O)NC2CCCC2)CC1)Nc1ccc2c(c1)OCCO2	1.3	·	·	·	·	·
CCC(=Nc1ccc(N)cc1)C1=C(O)C(C(=O)OC)C(C)(C)CC1=O (stereo not given)	105.5*	9.0	10.2	12.0	-4.3	4.8
FC(F)(F)Oc1cccc(Cn2ccc3ccc(-c4ccc5ccn(Cc6ccccc6)c5c4)cc32)c1	19.6	·	·	·	·	·
O=C1NC(c2ccc(-c3ccccc3[N+](=O)[O-])o2)C(C(=O)c2ccc(F)cc2)C(O)(C(F)(F)F)N1 (stereo not given)	42.3*	14.4	7.2	8.7	-0.3	4.7
O=C(Nc1ccc(O)cc1C(=O)O)c1ccc(NC(=O)c2ccco2)cc1	36.9*	-11.7	10.4	3.3	1.8	-3.4
O=C(Cn1nnc(-c2cccc(C(F)(F)F)c2)n1)NNS(=O)(=O)c1cccc(C(F)(F)F)c1	32.2*	0.3	-2.9	2.4	0.5	-5.5
CC(C)(C)OC[C@H](NC(=O)c1[nH]cnc1C(=O)Nc1ccccc1F)C(=O)OC(C)(C)C	35.4*	·	-3.3	6.5	-1.8	22.1
COc1ccc(Cn2nnnc2C(c2cc3cc(C)ccc3[nH]c2=O)N2CCN(C)CC2)cc1 (stereo not given)	-1.7	-2.1	4.5	5.6	7.9	·
COC(=O)c1cc(Cl)cc2c(C)c(C3(O)CCCCC3)[nH]c12	9.4	-0.6	-6.0	-4.3	6.0	·
OC[C@@H]1CN(Cc2ccco2)C[C@H](n2cnc3c(NCc4ccncc4)ncnc32)O1	-8.6	·	2.7	·	-1.5	·
CCN(C(=O)CCc1cn(CC)c2ccccc12)c1ccc(Oc2cccnc2)cc1	30.6*	·	·	·	·	-3.5
CN1c2ccccc2C(C)(C)C12C=Nc1c(cc(N3CCOCC3)c3ccccc13)O2 (stereo not given)	102.3*	·	8.4	-2.7	-10.6	-16.3
CCCC[C@H]1C2CC(OC(=O)Nc3cc(C)cc(C)c3)C(C2)[C@H]2CCCCN21 (stereo not given in full)	-2.8	·	·	·	·	·
Cc1cccc(C)c1-n1c(C)cc(/C=N\NC(=O)CC(=O)NC2CCCCC2)c1C	31.1*	-1.9	9.9	-7.1	-3.1	-4.2
CC1=NOC(=O)/C1=C\c1ccc(-c2cccc(Cl)c2)o1	·	69.8	7.8	-17.8	1.9	·
O=C(Nc1cccc(C(=O)O)c1)/C(=C\c1ccc2c(c1)OCO2)NC(=O)c1ccccc1	7.6	-3.4	25.2	-11.7	-2.8	·
CCC(=O)OCCNc1cc(Sc2nc3ccccc3s2)c2nonc2c1[N+](=O)[O-]	22.0	96.6	11.2	17.3	-10.9	·
COc1ccccc1/C=C1\SC(=S)N(CC(=O)NC2CCS(=O)(=O)C2)C1=O (stereo not given)	31.1*	-5.1	22.3	3.6	-1.4	-0.1
O=C1c2ccccc2C(=O)c2c(/C=C/N3CCCCC3)ccnc21	29.8*	·	2.3	33.9	-3.2	52.1*
COc1ccccc1CCn1cnc(-c2ccccc2F)c1CC(C)C	45.2*	·	·	·	·	2.5
Cc1ccc(S(=O)(=O)Nc2ccc3c4c(cccc24)CC3)c(C)c1	-1.9	10.3	-6.7	0.7	-1.4	·
CCOc1ccc(NS(=O)(=O)c2ccc(Cl)c(N=Nc3c(O)[nH]c(=S)[nH]c3=O)c2)cc1Br	33.0*	·	19.5	-0.5	-7.4	3.3
COC(=O)C1(C(=O)OC)C[C@H](/C=C/c2ccccc2)N(Cc2ccccc2OC)[C@@H]1c1cccs1	13.5	·	·	·	·	·
CCCCCCCCN1C(=O)[C@H](CC(=O)NCc2ccc(C)o2)C[C@@]2(C(=O)OC)CC(C)(C)CC=C12	30.3*	·	·	·	·	7.3
SMILES	CCHF vOTU inh-1	Mtb bLac sens	GDH-TPI counter	MazEF act	FBA Mtb inh	CCHF vOTU inh-2
CSc1ccc(CN2CCN(C(C)C)C(CCO)C2)cc1 (stereo not given)	2.1	-1.0	1.6	5.5	2.3	·
O=C(N/N=C/c1ccco1)c1cc(C2CC2)[nH]n1	-9.2	-7.8	-5.4	9.7	1.3	·
COc1ccccc1C(=O)N1CCC2CCN(C(=O)OC(C)(C)C)C2C1 (stereo not given)	18.8	·	·	·	·	·
CC(C)(C)OC(=O)[C@H](Cc1ccccc1)NC(=O)c1[nH]cnc1C(=O)Nc1ccc(Cl)cc1	30.7*	1.7	6.3	-29.2	-3.0	8.0
Cc1[nH][nH]c(=O)c1C(c1c(C)[nH][nH]c1=O)c1cn(Cc2ccc(Cl)c(Cl)c2)c2ccccc12	55.9*	4.0	7.4	-5.5	-6.9	8.6
C/C(C=NNC(=O)CSc1nnc(-c2ccccc2)n1-c1ccc(C)cc1)=C\c1ccco1	5.1	·	·	·	·	·
